These results are taken from ChEMBL document CHEMBL3433997, “St. Jude Leishmania screening dataset” (2016).

Format in all cases: functional
The target in assay [1] is Solute carrier family 2, facilitated glucose transporter member 1 (Homo sapiens) (UniProt P11166). The experiment in a line: ST_JUDE_LEISH: Cytotoxicity at 2uM final concentration against transgenic Leishmania Mexicana promastigotes LmGLUT1 that are glucose transport deficient and complemented with the human glucose transporter GLUT1. Activity is measured by DNA content using SYBR green in vitro.
Solute carrier family 2, facilitated glucose transporter member 1 (Homo sapiens), sequence (P11166 whole entry): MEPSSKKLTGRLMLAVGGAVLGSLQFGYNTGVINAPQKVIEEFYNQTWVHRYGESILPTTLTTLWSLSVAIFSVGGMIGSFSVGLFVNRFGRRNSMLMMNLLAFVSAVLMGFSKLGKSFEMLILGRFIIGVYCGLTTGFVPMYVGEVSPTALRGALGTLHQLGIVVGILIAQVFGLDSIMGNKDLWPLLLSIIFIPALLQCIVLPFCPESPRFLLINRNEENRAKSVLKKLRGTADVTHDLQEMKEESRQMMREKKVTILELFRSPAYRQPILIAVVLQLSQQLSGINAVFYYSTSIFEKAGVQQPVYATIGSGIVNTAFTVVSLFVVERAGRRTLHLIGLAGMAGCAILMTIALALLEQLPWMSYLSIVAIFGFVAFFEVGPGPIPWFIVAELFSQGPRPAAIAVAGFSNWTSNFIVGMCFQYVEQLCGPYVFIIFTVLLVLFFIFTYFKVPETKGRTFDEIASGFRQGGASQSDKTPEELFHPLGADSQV

Assay [2] concerns the target Hexose transporter 1 (Plasmodium falciparum) (UniProt O97467). The experiment in a line: ST_JUDE_LEISH: Cytotoxicity at 2uM final concentration against transgenic Leishmania Mexicana promastigotes LmPfHT that are glucose transport deficient and complemented with the Plasmodium falciparum hexose transporter. Activity is measured by DNA content using SYBR green in vitro.

Assay [3] deals with Glucose transporter (Leishmania mexicana) (UniProt O61059). The experiment in a line: ST_JUDE_LEISH: Cytotoxicity at 2uM final concentration against transgenic Leishmania Mexicana promastigotes LmGT2 that are glucose transport deficient and complemented with the L. Mexicana glucose transporter 2. Activity is measured by DNA content using SYBR green in vitro.

Molecules are shown by their SMILES.

Take `C[C@H](NC(=O)C1CCCC1)C(=O)Nc1ccc(-c2ccc(-c3nc4cc(C(F)(F)F)ccc4[nH]3)cc2)cc1`: the inhibition in assay [1] was 2.17%; in assay [2], 0.76%; in assay [3], -1.28%.
Consider `CC(=O)N(C)c1ccc(C(=O)Nc2cccc(-c3cccc(-c4nc5cccc(C)c5[nH]4)c3)c2)cc1`, for which the values for the inhibition in assay [1], in assay [2] and in assay [3] were 3.67%, 3.97% and 0.08%, respectively.
Turning to `N#Cc1ccc(N/C(=N\c2cccc(Cl)c2Cl)NCc2ccc(Cl)cc2Cl)c(O)c1`, the results for the inhibition in assay [1], in assay [2] and in assay [3] were 9.71%, 9.71% and 9.16%, respectively.
On to `COc1ccc(CNC(=O)NC2CCN(c3ccnc(Nc4ccc(F)cc4)n3)CC2)cc1`, for which the inhibition in assay [1] was 0.86%; in assay [2], 1.1%; in assay [3] it was 0.64%.
Regarding `CCO[C@H]1CN[C@H](C#Cc2cc3c(Nc4ccc(OCc5cccc(F)c5)c(Cl)c4)ncnc3s2)C1`, the values for the inhibition in assay [1], in assay [2] and in assay [3] were 0.74%, 3.65% and 3.03%, respectively.
As to `CCN1CCN(Cc2ccc(NC(=O)c3cc4ccc5cccnc5c4[nH]3)cc2)CC1`, the inhibition in assay [1] was 17.2%; in assay [2], 15.9%; in assay [3], 11.4%.
As to `Cc1ccc(NC(=O)c2cnc(N3CCN(c4ccncc4)CC3)c(Cl)c2)cc1`, the inhibition is 42.8% in assay [1], 16.1% in assay [2] and 17.1% in assay [3].
The like results for `COc1ccccc1C1CCN(C2CCC(NC(=O)c3cc(-c4ccc(Cl)cc4)cs3)CC2)CC1` (stereo unspecified) were, in that order, -0.61%, 2.96% and 0.71%.
The like results for `CN(C)c1ccc(-c2csc(C(=O)NC3CCCCN(CCC(C)(C)C)C3)c2)cc1` (stereo unspecified) were, in that order, 2.51%, 2.15% and 0.68%.
`O=C(/C=C/c1cccs1)NCC(NCCCNc1cc(=O)c2ccccc2[nH]1)c1cc(Br)cc(Br)c1` (stereo unspecified): the inhibition turned out to be 4.13% in assay [1], 3.76% in assay [2] and 4.57% in assay [3].
On to `COc1cc([N+](=O)[O-])ccc1NC(=O)c1cc(Cl)ccc1O`, for which the inhibition in assay [1] turned out to be 7.76%; in assay [2] it was 6.83%; in assay [3], 7.02%.
As for `CCOC(=O)[C@H](Cc1cccc2ccccc12)NC(=O)[C@H](CCC(=O)OC(C)(C)C)NC(=O)c1ccc(N(C)Cc2cnc3nc(N)nc(N)c3n2)cc1`, the inhibition in assay [1] came to 3.47%; in assay [2] it was 4.12%; in assay [3], 3.56%.
With `CCCN/C=N/c1cc(-c2csc(NC(=N)N)n2)cc([N+](=O)[O-])c1`, the values for the inhibition in assay [1], in assay [2] and in assay [3] were -0.32%, -0.62% and -2.26%, respectively.
`COc1ccc2[nH]c(C)cc(=NN=Cc3cccc(Cl)c3)c2c1`: the inhibition was -0.18% in assay [1], 4.08% in assay [2] and -1.05% in assay [3].
Turning to `c1ccc(COc2ccccc2COc2ccccc2-c2ccc3cccnc3n2)cc1`, the inhibition in assay [1] is 0.28%; in assay [2], -0.32%; in assay [3] it was 5.87%.
The like results for `COc1ccc(N2CCN(CCCCNC(=O)c3ccc(NC(=O)c4ccc(OC(F)(F)F)cc4)cc3)CC2)c(OC)c1` were, in that order, 5.81%, 5.69% and 6.29%.
The like results for `COc1ccc2nccc([C@@H](O)CN3CCC(NCC(=O)Nc4cc(F)cc(F)c4)CC3)c2n1` were, in that order, 37.8%, 47.2% and 58.1%.
The like results for `CC1CCCCN1CCCNC(=O)c1cccc(-c2cc3cc(Cl)c(Cl)cc3[nH]2)c1` (stereo unspecified) were, in that order, 3.16%, 3.02% and 4.99%.
`O=C(NCCNc1ccnc(Nc2ccc(F)cc2)n1)Nc1ccc2c(c1)OCO2`: the inhibition in assay [1] amounted to 1.78%; in assay [2] it was 0.82%; in assay [3], 0.6%.
Taken in the same sequence, the figures for `COc1ccccc1C1CCN(C2CCC(NC(=O)/C=C/c3ccc(C(F)(F)F)cc3F)CC2)CC1` (stereo unspecified) were 0.47%, 1.54% and -0.44%.
Taken in the same sequence, the figures for `COc1ccc(C2CC(c3ccccc3O)=NN2C(=O)c2ccco2)cc1OC` (stereo unspecified) were 0.86%, 1.48% and -2.92%.
Turning to `Cc1nc(C)c(CC(=O)Nc2ccc(-c3cccc(-c4nc5cc(C(F)(F)F)ccc5[nH]4)c3)cc2)s1`, the inhibition in assay [1] came to 13%; in assay [2], 10.6%; in assay [3], 8.58%.
For `CN(C)CCCOc1c(C(C)(C)C)cc(-c2cc(C(C)(C)C)c(OCCCN(C)C)c(C(C)(C)C)c2)cc1C(C)(C)C`, the inhibition in assay [1] is 7.07%; in assay [2] it was 4.77%; in assay [3] it was 3.12%.
Taken in the same sequence, the figures for `CNC(=O)CC(=O)NCCc1ccc(Cl)cc1` were -0.63%, 1.17% and 0.06%.
Taken in the same sequence, the figures for `CCN(CCO)Cc1ccc(-c2ccc(NS(=O)(=O)c3cccc4cccnc34)cc2)cc1` were 89.5%, 95.5% and 92.4%.
Taken in the same sequence, the figures for `COCCCC1C(=O)OC2CCCC21` (stereo unspecified) were 0.19%, 3.28% and 2.52%.
For the compound `CC(CCCCCC(=O)Nc1ccc(CC(C)NCCc2cccc(Cl)c2)cc1)NCCc1cccc(Cl)c1` (stereo unspecified), the values for the inhibition in assay [1], in assay [2] and in assay [3] were 12.9%, 10.6% and 9.83%, respectively.
Regarding `COc1cc2ncnc(Nc3ccc(OCc4ccccc4)c(OCc4ccccc4)c3)c2cc1OC`, the inhibition in assay [1] is 4.65%; in assay [2] it was 5.44%; in assay [3], 2.69%.
In the case of `Oc1c(Cl)cc(-c2ccccc2)cc1CNC1CCCCC1`, the inhibition in assay [1] stood at 2.63%; in assay [2] it was 1.84%; in assay [3], 0.52%.
`Cc1[nH]c(C)c(-c2ccc(-c3ccccc3F)nc2)c(=O)c1Cl`: the inhibition is 1.2% in assay [1], -2.36% in assay [2] and 1.16% in assay [3].
Regarding `NC(=O)c1cccc(C(=O)Nc2cccc(-c3cccc(-c4nc5cc(C(F)(F)F)ccc5[nH]4)c3)c2)c1`, the inhibition in assay [1] was -0.51%; in assay [2] it was 0.13%; in assay [3], 0.83%.
Taken in the same sequence, the figures for `CCNc1cc(C(=O)N[C@@H](Cc2ccccc2)[C@H](O)CNC2CCC(C(C)(C)C)CC2)cc(N2CCCC2=O)c1` (stereo partly specified) were 0.78%, 1.1% and -2.55%.
